Most compounds without a hit are left out; they make up all but 2.4% or so of the library.
D2 PAM-1 = potentiates the human D2 dopamine receptor allosterically; P14416; DiscoveRx D2 beta-arrestin cells, luminescence, 90 min; 100% = 57 uM dopamine signal; potentiation, % (test concentration not listed); 360,000 compounds, 0.23% hits; in the data active means potentiation above about 50%; inconclusive means mostly about 30% to 49%
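PathHunter D2 cells, attached overnight at 37 deg C, received compound in DMSO plus dopamine at EC20 (50 nM final) for 90 min at 37 deg C. Beta-arrestin recruitment was read as luminescence after 1 h with detection reagent at ambient temperature.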
D2 antag = antagonizes the human D2 dopamine receptor. AID 485344. P14416. HEK293 TREx D2 cells, calcium flux, dopamine EC80. 340,000 compounds, 2% hits. inhibition, % at 10 µM; in the data active means inhibition above about 30%; inactive means below that, where a call was filed; further: 0% is about no effect
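Calcium mobilization kinetics were recorded at 1 s intervals in tetracycline-induced HEK293 T-REx D2 cells, first for 180 s after compound addition and then 180 s after EC80 dopamine.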
D2 ag-1 = agonists of human D2 dopamine receptor (beta-arrestin); 360,000 compounds, 0.084% hits; DiscoveRx PathHunter D2 beta-arrestin, luminescence, 90 min; 100% = 57 uM dopamine signal; P14416; activation, % (concentration not given with the values); in the data active means activation above about 40%; inconclusive means between about 15% and that limit
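Agonist mode: compounds alone added to overnight-plated D2 PathHunter cells for 90 min at 37 C, with 57 uM final dopamine (EC100) defining full response. Beta-arrestin recruitment detected by chemiluminescent reagent, read after 1 h at ambient temperature.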
D2 PAM-2 = D2 dopamine receptor (human) potentiation; P14416; HEK293 T-REx D2, calcium flux, EC20 dopamine potentiation; potentiation, % at 10 µM; 340,000 compounds, 0.34% hits;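 active means potentiation over 3 SD above the plate norm, cut at about 30% in these data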; further: 0% is about no effect
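Potentiation of an EC20 dopamine calcium response measured kinetically over 180 s, after a preceding 180 s compound-only read flagging agonists. Cells: inducible Hek293 Trex D2 line, 4000/well, cultured overnight at 30 C before dye loading.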
D2 ag-2 = activates the human D2 dopamine receptor; P14416; HEK293 T-REx D2 cells, calcium flux agonist mode; activation, % at 2 µM; 340,000 compounds, 0.53% hits;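 active means activation over 3 SD above normal in the single-dose calcium agonist read, cut at about 30% in these data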; further: 0% is about no effect
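Agonism is scored from calcium flux in a force-coupled, inducible HEK293 cell line expressing D2, read kinetically for 180 s after compound addition against dopamine controls.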
D3 arrestin ag = D3 receptor agonism confirmed, beta-arrestin readout. Potency, µM (titrated, usually from 76.9 µM), for inactives: at the top dose activation, actives largely listed as activators. 2,300 compounds, 4% hits. DiscoveRx D3 beta-arrestin cells, luminescence, 90 min. AID 720506. shares compounds with D2 ag-2;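 further: potency means the concentration at half of the fitted maximal effect; 100% = dopamine control response; nearly all actives have a fitted effect of over 70% in size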
Target sequence (P35462 whole entry, looked up): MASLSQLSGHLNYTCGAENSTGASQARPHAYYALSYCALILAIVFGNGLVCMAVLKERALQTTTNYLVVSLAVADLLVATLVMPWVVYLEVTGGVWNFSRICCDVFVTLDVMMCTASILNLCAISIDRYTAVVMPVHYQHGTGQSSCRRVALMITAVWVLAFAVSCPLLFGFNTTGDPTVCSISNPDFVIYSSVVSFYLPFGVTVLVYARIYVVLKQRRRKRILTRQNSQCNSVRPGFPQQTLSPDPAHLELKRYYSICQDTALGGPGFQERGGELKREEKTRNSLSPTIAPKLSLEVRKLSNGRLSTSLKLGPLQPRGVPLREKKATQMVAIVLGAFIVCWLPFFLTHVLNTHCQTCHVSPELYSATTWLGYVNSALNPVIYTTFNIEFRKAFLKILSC
D2 ag-3 = D2 receptor agonism, beta-arrestin counterscreen; shares compounds with D2 ag-2; DiscoveRx PathHunter D2 beta-arrestin, luminescence, 90 min; response scale: percent relative to full dopamine signal; Potency, µM (doses to about 76.9 µM), inactives show at the top dose activation, actives largely listed as activators; 2,300 compounds, 5.9% hits; AID 720507; further: potency means the concentration at half of the fitted maximal effect; % of control where 0% means no effect; nearly all actives have a fitted effect of over 70% in size
* = called active by the depositor; ? = inconclusive; nt = not tested or not shown. Unless noted, the call rests on the fitted dose curve; in most records, active means well fitted activation curve with a large enough effect; inconclusive means small, poorly fitted or top-dose-only effect; inactive means flat fitted curve, though single readings scatter.

SMILES | D2 PAM-1 | D2 antag | D2 ag-1 | D2 PAM-2 | D2 ag-2 | D3 arrestin ag | D2 ag-3
O=C(c1ccco1)N1CCCC(N2CCN(c3ccccc3F)CC2)C1 (configuration not stated) | -41 | -18 | -2 | -11 | 8 | nt | nt
Cc1ccc(CN2CCC(C(=O)c3ccc(F)cc3)CC2)cc1 | -26 | nt | -7 | nt | nt | nt | nt
CCCC(C)(C)C(=O)N1CCC1(C)C(=O)NS(=O)(=O)c1cccc(Cl)c1 (configuration not stated) | 7 | nt | -1 | nt | nt | nt | nt
O=C(NCc1ccc(Cl)c(Cl)c1)c1cc(C2CCCCN2C(=O)c2cccs2)on1 (configuration not stated) | -10 | nt | -3 | nt | nt | nt | nt
CCC(=O)N1c2ccccc2CC1C(=O)NCc1cccc(OC)c1OC (configuration not stated) | nt | nt | nt | -1 | -1 | nt | nt
Cc1ccc(Oc2nc(-c3ccccc3)ncc2S(C)(=O)=O)cc1 | 7 | 9 | -3 | 9 | 0 | nt | nt
COC(=O)C(Cc1ccccc1)NC(=O)CCC(=O)NC(C)CCc1ccccc1 (configuration not stated) | -2 | 0 | -2 | -6 | 0 | nt | nt
Cc1ccc(S(=O)(=O)NCC(c2ccc3c(c2)OCO3)N2CCN(c3ccccc3)CC2)cc1 (configuration not stated) | 9 | 67* | ? | -27 | 64* | 20% | ?
Cc1ccc(S(=O)(=O)N/N=C\c2cn(CC(N)=O)c3ccccc23)cc1 | 3 | 3 | -2 | 0 | 1 | nt | nt
CC12CCC(C(=O)N(CCCCN3CCN(c4ccccn4)CC3)C1=O)C2(C)C (configuration not stated) | 57* | 84* | 73* | -21 | 73* | ? | 0.071µM*
C[N+](C)(C)CC/C=C1/c2ccccc2CSc2ccccc21 | -11 | -5 | -3 | 0 | -1 | nt | nt
CC(CCc1ccc(O)cc1)N(C)CCc1ccccc1 (configuration not stated) | -16 | 91* | -1 | -25 | 39* | 1% | 0%
NC(=O)c1nsc(C(=O)N(c2ccccc2)C(C(=O)NCc2ccc(F)cc2)c2ccco2)c1N (configuration not stated) | 2 | nt | 4 | nt | nt | nt | nt
O=C(NCCCn1ccnc1)C(=O)NCC(c1cccnc1)N1CCN(c2ccccc2)CC1 (configuration not stated) | -5 | 3 | -4 | -13 | 43* | 5% | 12%
O=S(=O)(c1ccc(Br)s1)N1CCN(CCOc2ccccc2)CC1 | -28 | 53* | 11 | -35 | 43* | ? | 20%
O=C(CCCc1nc(-c2ccccc2)no1)Nc1cccnc1 | 7 | nt | 1 | nt | nt | nt | nt
COc1ccccc1C(=O)Nc1ccnn1C1CCN(CCCc2ccccc2)CC1 | -29 | 33* | 2 | -10 | 24 | -7% | 11%
O=C(COc1ccc(Cl)cc1)NNC(=O)c1cccnc1 | -2 | 8 | -4 | 1 | 0 | -12% | -3%
O=C(CC[C@H]1O[C@@H](n2ccc(=O)[nH]c2=O)[C@H](O)[C@@H]1O)N[C@@H](Cc1ccccc1)C(=O)NCC1CCCO1 (some centres not stated) | -4 | nt | -2 | nt | nt | nt | nt
CCN(CC)C(=O)N1c2ccccc2C=Cc2ccccc21 | 0 | -4 | -3 | -2 | 0 | nt | nt
Clc1ccc(CN2CCN(c3ncccn3)CC2)c(Cl)c1 | 59* | 90* | 79* | -24 | 76* | ? | 28µM*
Cc1nc2ccccc2c(=O)n1-c1ccc(NC(=O)c2ccccc2[N+](=O)[O-])cc1 | nt | nt | nt | -3 | 0 | nt | nt
O=C(Cc1c(F)cccc1Cl)NNC(=O)c1ccncc1 | -3 | -10 | 8 | 4 | 0 | -2% | -1%
CCc1ccc(S(=O)(=O)c2c(C(=O)c3ccccc3)cnc3ccc(CC)cc23)cc1 | nt | nt | nt | 7 | 0 | nt | nt
Oc1ccc(N2CCN(Cc3ccc(OCCCN4CCCCC4)cc3)CC2)cc1 | 5 | 91* | 47* | -29 | 72* | ? | 4.5µM*
SMILES | D2 PAM-1 | D2 antag | D2 ag-1 | D2 PAM-2 | D2 ag-2 | D3 arrestin ag | D2 ag-3
COc1ccccc1CN(C)C(=O)CN1CCN(C(=O)c2cccs2)CC1 | 12 | 29 | 14 | -26 | 72* | 9% | ?
Cc1cc(=O)[nH]c2c(C)cc(S(=O)(=O)NCc3ccccc3)cc12 | 9 | 5 | 4 | -5 | 36* | -2% | -2%
O=C(Cn1cnc2ccccc2c1=O)NCC(=O)N1CCN(Cc2ccc3c(c2)OCO3)CC1 | 18 | -19 | -3 | -17 | 48* | -1% | 10%
CC(C)CCNC(=O)C1CCN(S(=O)(=O)c2ccc(-n3cnnn3)cc2)CC1 | -6 | -10 | 5 | -2 | 0 | nt | nt
Cc1ccc2c(c1)-c1onc(C(=O)N(C)c3ccc(F)cc3)c1CO2 | nt | nt | nt | 5 | 1 | nt | nt
O=C(NNC(=S)NC(=O)c1cccnc1)c1ccc(Cl)cc1 | -10 | nt | -3 | nt | nt | nt | nt
Cc1ccccc1CN1CCN(CC(=O)NCCCN2CCN(c3ccc(F)cc3)CC2)C1=O | -37 | 64* | -2 | -16 | 5 | 0% | 22%
Cc1cccc(C2CN(C)CCc3c2cc(O)c(O)c3Cl)c1 (configuration not stated) | -16 | 79* | 6 | -23 | 52* | ? | 29%
COCCNC(=O)/C(C#N)=C/c1ccc(N2CCOCC2)o1 | -25 | -12 | -3 | 0 | 13 | nt | nt
Cc1cc(C)n(CCc2nc3c4ccccc4nc(SCc4ccc(F)cc4)n3n2)n1 | nt | nt | nt | -8 | 1 | nt | nt
Cc1ccc(NC(=O)c2nc[nH]c2C(=O)NCCCCCNC(=O)OC(C)(C)C)cc1 | 6 | -3 | 5 | -14 | 0 | 12% | -1%
COc1ccc(N2CCN(C(=O)CSc3nnc4n3C(C)(C)Cc3ccccc3-4)CC2)cc1 | 0 | -6 | -2 | 19 | -1 | nt | nt
CC(C)Oc1ccc(C(=O)N2CCN(C(=O)c3ccco3)CC2)cc1 | -8 | -7 | -8 | 8 | 0 | nt | nt
CCOc1cc(CN2CCN(c3ncccn3)CC2)ccc1OC | -5 | 77* | ? | -36 | 78* | 20% | ?
Cc1cc(C)c2c(n1)nn1c(NCCCN3CCOCC3)cc(C)nc21 | -12 | nt | -3 | nt | nt | nt | nt
COc1ccc(N(Cc2cccs2)C(=O)Nc2cccc(Cl)c2)cc1 | nt | nt | nt | 5 | 1 | nt | nt
CCOc1ccc(NC(=O)c2c(NCc3sccc3C)sc3c2CCCCC3)cc1 | nt | nt | nt | -1 | 0 | nt | nt
O=C(NCCCN1CCN(c2ccccc2F)CC1)Nc1ccc(F)cc1 | -4 | 81* | 14 | -20 | 76* | -1% | ?
Cc1ccc(C)c(CN2CCN(c3ncccn3)CC2)c1 | 5 | 60* | 53* | -28 | 75* | 0% | ?

From PubChem BioAssay
